Experiment [1] is described as follows: Drug repurposing screens with cells derived from glioblastoma tumor samples (AID 1345199). For activity, negative = cell killing: % is set by controls: 0 for no effect and ±100 for the full control effect. Note: nearly all actives have a fitted effect of over 40% in size. Note: potency is the fitted concentration of half-maximal effect. The conditions noted are these: GBM patient neurospheres viability, ATP luminescence, 48 h. The method in brief:
(§1)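 Primary testing used CD133+ neurospheres from four GBM patients, seven concentrations, 48 h exposure and ATP-based viability; confirmation added three slower-growing patient lines.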

A further experiment relates to astro (control astrocytes). The description is as above. The conditions noted are these: viability, ATP luminescence, 48 h; series mostly up to 45.9 µM. The method in brief: as §1
In experiment [2] the target is Nuclear receptor subfamily 1 group I member 2 (Rattus norvegicus) (UniProt Q9R1A7). The experiment is described as follows: qHTS assay for small molecule activators of the rat pregnane X receptor (rPXR) signaling pathway (AID 651751; call rule not given here; note: 0% is about no effect). To be noted: rPXR reporter cells, luciferase (One-Glo), 24 h.
Experiment [3] can be described thus: qHTS assay for small molecule activators of the human pregnane X receptor (PXR) signaling pathway (AID 720659; call rule not given here; note: 0% is about no effect). To be noted: DPX-2 HepG2 CYP3A4-luciferase, 24 h; series mostly up to 92.3 µM. (Quantitative high-throughput screening tests each substance at several concentrations.)
Where [4] appears, read: at 45.9 µM (top of the series), tumour line B.
[5] abbreviates: at 45.9 µM (top of the series), tumour line D.
Where [6] appears, read: at 46.1 µM (top of the series), tumour line C.
The mark [7] stands for this setting: at 20 µM (top of the series), tumour line C.
[8] abbreviates: at 21.2 µM (top of the series), tumour line B.
Setting [9] is: at 21.2 µM (top of the series), tumour line D.
Setting [10] is: at 46 µM (top of the series), tumour line A.

SMILES strings stand for the structures. Where “and” joins values, the source holds several entries; their conditions need not be identical. Equal values may be shown once. Values without a mark were called inactive. Inconclusive results are not listed. Calls of active or inactive are those of the source. Unless noted, calls come from the whole dose curve; as a rule, active = well fitted inhibition curve with a large enough effect; inconclusive = small, poorly fitted or top-dose-only effect; inactive = flat fitted curve, though single readings scatter.

Sequence of Nuclear receptor subfamily 1 group I member 2 (Rattus norvegicus) (Q9R1A7 whole entry, looked up): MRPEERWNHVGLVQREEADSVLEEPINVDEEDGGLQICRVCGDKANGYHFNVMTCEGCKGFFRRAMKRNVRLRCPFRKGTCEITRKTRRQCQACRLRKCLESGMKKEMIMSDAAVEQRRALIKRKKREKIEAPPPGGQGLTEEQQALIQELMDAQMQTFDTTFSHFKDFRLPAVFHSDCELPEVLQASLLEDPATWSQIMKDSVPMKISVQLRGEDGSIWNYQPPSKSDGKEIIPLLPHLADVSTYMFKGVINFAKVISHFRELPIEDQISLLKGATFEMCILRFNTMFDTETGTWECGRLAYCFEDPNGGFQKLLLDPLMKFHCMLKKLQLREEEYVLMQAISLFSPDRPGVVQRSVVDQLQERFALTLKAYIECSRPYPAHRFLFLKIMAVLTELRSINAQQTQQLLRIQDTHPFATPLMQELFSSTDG

In the case of `Clc1ccc(C2(Cn3cncn3)OCCO2)c(Cl)c1`, the activity, negative = cell killing is -15.5% in experiment [1] (setting [4]), 0.916% in experiment [1] (setting [5]) and -23.5% in experiment [1] (setting [6]). In addition, the Potency entry with astro is “inactive”.

For `CCC(=O)O[C@@](Cc1ccccc1)(c1ccccc1)[C@@H](C)CN(C)C`, the activity, negative = cell killing in experiment [1] (setting [7]) is 2.51%; in experiment [1] (setting [8]), -6.39%; in experiment [1] (setting [9]) it was -21.4%. For the same compound, in the experiment on astro, the Potency entry was “inactive”.

Regarding `O=C1OC2(c3cc(Br)c(O)cc3Oc3c2cc(Br)c(O)[c]3[Hg])c2ccccc21` (centres undefined), in experiment [1] (setting [7]), the activity, negative = cell killing is -9.78%. In experiment [1] (tumour line A), the Potency was 14.1 µM (active). Besides, in the experiment on astro, the Potency result is “inactive”.

In the case of `CC[N+](C)(CC)CCOC(=O)C(O)(c1ccccc1)c1ccccc1`, the values for the activity, negative = cell killing in experiment [1] (setting [4]), in experiment [1] (setting [5]) and in experiment [1] (setting [10]) were -10.1%, -2.57% and -29.2%, respectively. Besides, the Potency entry with astro was “inactive”.

With `CCC1(CC)C(=O)NC(=O)N(C)C1=O`, the activity, negative = cell killing in experiment [1] (setting [4]) was -3.71%; in experiment [1] (setting [5]) it was -23.6%; in experiment [1] (setting [6]) it was -31.1%. Further, the Potency result in the experiment on astro was “inactive”.

With `S=C=S`, the activity, negative = cell killing in experiment [1] (setting [4]) was -6.17%; in experiment [1] (setting [5]), -16.5%; in experiment [1] (setting [6]), -10.7%. Moreover, the Potency entry with astro is “inactive”. Also, the max response in experiment [2] is -0.686%. Besides, the compound was called inactive in experiment [3].

Regarding `C=CC[C@]1(O)CC[C@H]2[C@@H]3CCC4=CCCC[C@@H]4[C@H]3CC[C@@]21C`, the activity, negative = cell killing in experiment [1] (setting [6]) is -3.65%. Further, the Potency in experiment [1] (tumour line A) was 12.6 µM (active). In addition, the Potency entry in the experiment on astro is “inactive”.

Regarding `O=C1CCO1`, the activity, negative = cell killing in experiment [1] (setting [4]) was -1.82%; in experiment [1] (setting [5]) it was 6.37%; in experiment [1] (setting [6]) it was -10.3%. For the same compound, the Potency result in the experiment with astro was “inactive”. Further, the max response in experiment [2] is -3.35%. For the same compound, the outcome in experiment [3] was inactive.

As to `N#CN`, the activity, negative = cell killing in experiment [1] (setting [4]) was -13.5%; in experiment [1] (setting [5]), -4.31%; in experiment [1] (setting [6]) it was -5.37%. Further, the Potency result with astro was “inactive”. Besides, in experiment [2], the max response was 6.95%. Further, the compound was classed as inactive in experiment [3].

As to `C[N+]1(C)[C@@H]2CC[C@H]1CC(OC(=O)c1c[nH]c3ccccc13)C2` (some centres undefined), the results for the activity, negative = cell killing in experiment [1] (setting [4]) and in experiment [1] (setting [6]) were -23.1% and -27.7%, respectively. Also, in the experiment on astro, the Potency result was “inactive”.

With `COCC(C)N(C(=O)CCl)c1c(C)csc1C` (centres undefined), the figures for the activity, negative = cell killing in experiment [1] (setting [4]), in experiment [1] (setting [5]) and in experiment [1] (setting [6]) were -13.4%, -11.3% and -13.3%, respectively. Also, the Potency result in the experiment on astro was “inactive”. In experiment [2], the max response was 2.96%.

Take `CC(=O)OC1CN2CCC1CC2` (centres undefined): the activity, negative = cell killing was -1.18% in experiment [1] (setting [4]), 12% in experiment [1] (setting [5]) and -1.09% in experiment [1] (setting [6]). Also, the Potency result with astro is “inactive”.

As for `CCC1(c2ccccc2)C(=O)NC(=O)N(C(=O)c2ccccc2)C1=O` (centres undefined), the activity, negative = cell killing is -17.6% in experiment [1] (setting [4]), -13.8% in experiment [1] (setting [5]) and -23.5% in experiment [1] (setting [6]). Also, in the experiment with astro, the Potency entry was “inactive”.

For the compound `O=C1CCCCC1CN1CCCCC1` (centres undefined), the activity, negative = cell killing in experiment [1] (setting [4]) is -12.3%; in experiment [1] (setting [5]), 4.04%; in experiment [1] (setting [6]) it was -15.7%. In the experiment with astro, the Potency entry was “inactive”.

With `CCCCCCCCOC(=O)c1ccccc1C(=O)OCCCCCCCC`, the activity, negative = cell killing was -18% in experiment [1] (setting [4]), 6.99% in experiment [1] (setting [5]) and -8.6% in experiment [1] (setting [6]). In the experiment on astro, the Potency entry was “inactive”. In experiment [2], the max response is -1.02% and 3.16%. Further, the call in experiment [3] was inactive.

Turning to `CN1CCCC(=C(c2cccs2)c2cccs2)C1`, the activity, negative = cell killing in experiment [1] (setting [4]) was -10.4%; in experiment [1] (setting [5]) it was -24.1%. Moreover, the Potency entry in the experiment on astro was “inactive”.

Regarding `C#CC(C)(O)CC` (centres undefined), the activity, negative = cell killing in experiment [1] (setting [4]) is -22.2%; in experiment [1] (setting [5]), -11.4%; in experiment [1] (setting [6]), -2.82%. The Potency result in the experiment with astro was “inactive”.

With `CN1[C@@H]2CC[C@H]1CC(OC1c3ccccc3CCc3ccccc31)C2` (some centres undefined), the activity, negative = cell killing in experiment [1] (setting [8]) was -28.8%. For the same compound, the Potency in experiment [1] (tumour line A) was 5.62 µM (active). For the same compound, the Potency result with astro was “inactive”.

`OC(c1ccccc1)(c1ccccc1)C1CN2CCC1CC2` (centres undefined): the activity, negative = cell killing in experiment [1] (setting [4]) was -13.1%. In addition, the Potency in experiment [1] (tumour line A) is 12.6 µM (active). The Potency entry in the experiment on astro is “inactive”.

As to `C=CCN=C=S`, the activity, negative = cell killing in experiment [1] (setting [4]) was -6.51%; in experiment [1] (setting [5]), -10.4%; in experiment [1] (setting [6]), 6.26%. Moreover, the Potency result in the experiment on astro is “inactive”. Further, the max response in experiment [2] is 3.71%. Besides, in experiment [3], the result was inactive.

For the compound `Cc1ccccc1-n1c(CF)nc2ccc(N)cc2c1=O`, the results for the activity, negative = cell killing in experiment [1] (setting [4]), in experiment [1] (setting [5]) and in experiment [1] (setting [6]) were -13.6%, 0.0058% and -23.5%, respectively. Besides, the Potency result in the experiment with astro is “inactive”.

Take `O=[N+]([O-])c1ccc(F)c([N+](=O)[O-])c1`: in experiment [1] (setting [4]), the activity, negative = cell killing was -29.6%. Moreover, the Potency was 20 µM (active) in experiment [1] (tumour line A) and 14.6 µM (active) in experiment [1] (tumour line C). The call in experiment [3] was inactive.

With `CCNC1(c2cccs2)CCCCC1=O` (centres undefined), the activity, negative = cell killing in experiment [1] (setting [7]) is -10.7%; in experiment [1] (setting [8]), 2.65%; in experiment [1] (setting [9]), -6.43%. Besides, the Potency result in the experiment with astro is “inactive”.

In the case of `Cc1cccc(C(C)c2cnc[nH]2)c1C` (centres undefined), the figures for the activity, negative = cell killing in experiment [1] (setting [4]), in experiment [1] (setting [5]) and in experiment [1] (setting [6]) were -17.4%, 6.82% and -27%, respectively. The Potency entry in the experiment on astro was “inactive”.

On to `c1csc(C2(N3CCCCC3)CCCCC2)c1`, for which the values for the activity, negative = cell killing in experiment [1] (setting [4]), in experiment [1] (setting [5]) and in experiment [1] (setting [6]) were -10.4%, -7.27% and -24.6%, respectively. In addition, the Potency result with astro is “inactive”.

On to `CN[C@H]1C[C@@H](N)[C@H](O)[C@@H](O[C@@H]2O[C@H](CO)[C@H](O)[C@@H]3OC4(O[C@H]23)O[C@H](C(N)CO)[C@H](O)[C@H](O)[C@H]4O)[C@@H]1O` (some centres undefined), for which the activity, negative = cell killing is -24.2% in experiment [1] (setting [5]); -23.6% in experiment [1] (setting [10]); 9% and -3.99% in experiment [1] (setting [6]). The Potency result in the experiment with astro is “inactive”.

The values are drawn from PubChem BioAssay (NCATS).
